Results reported in PubChem BioAssay AID2188 (Vanderbilt High Throughput Screening Facility, 2009).
Measured potencies and affinities stand elsewhere.

Biological target: Metabotropic glutamate receptor 2 (Rattus norvegicus) (UniProt P31421)
Assay: mGluR2 modulation, off-target check – cell-based, rat, selectivity assay for mGluR4 modulator project (AID 2188)
Settings: mGluR2 cells, thallium flux, glutamate CRC + 10 uM compound; glutamate EC50 fold-shift by compound; at 10 µM; stronger effect = higher value

Metabotropic glutamate receptor 2 (Rattus norvegicus), sequence (P31421 whole entry, looked up): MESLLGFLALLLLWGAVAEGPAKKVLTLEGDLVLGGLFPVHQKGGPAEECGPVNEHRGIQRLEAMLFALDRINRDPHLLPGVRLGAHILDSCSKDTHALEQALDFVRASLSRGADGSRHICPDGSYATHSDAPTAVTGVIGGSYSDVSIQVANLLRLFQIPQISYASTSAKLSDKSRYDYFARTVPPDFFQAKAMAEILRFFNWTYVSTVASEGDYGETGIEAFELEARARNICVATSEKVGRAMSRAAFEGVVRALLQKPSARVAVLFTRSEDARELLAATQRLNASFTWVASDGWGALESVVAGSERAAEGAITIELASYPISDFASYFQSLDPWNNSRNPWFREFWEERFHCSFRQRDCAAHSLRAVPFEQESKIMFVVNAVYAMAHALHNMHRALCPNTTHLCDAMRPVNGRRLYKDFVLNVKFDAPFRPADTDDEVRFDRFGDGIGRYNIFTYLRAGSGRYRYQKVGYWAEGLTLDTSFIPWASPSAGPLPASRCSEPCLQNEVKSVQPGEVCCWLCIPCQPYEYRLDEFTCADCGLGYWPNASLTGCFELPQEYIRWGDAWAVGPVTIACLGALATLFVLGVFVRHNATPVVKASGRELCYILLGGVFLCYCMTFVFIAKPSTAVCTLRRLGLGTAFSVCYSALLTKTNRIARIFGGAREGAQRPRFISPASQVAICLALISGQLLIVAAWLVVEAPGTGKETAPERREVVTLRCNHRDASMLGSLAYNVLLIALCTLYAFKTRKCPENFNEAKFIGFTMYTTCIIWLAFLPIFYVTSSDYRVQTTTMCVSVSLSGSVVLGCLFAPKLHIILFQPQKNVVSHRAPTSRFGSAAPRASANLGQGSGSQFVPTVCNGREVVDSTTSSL

Row | Compound | fold shift
1 | O=C(Nc1ccc(N2C(=O)C3[C@H]4C=C[C@H](C4)[C@H]3C2=O)c(Cl)c1)c1ccccn1 (some centres not stated) | 1.05
2 | O=C(Nc1cccc(Cl)c1)c1ccccn1 | 1.87
